Results filed as inconclusive are left out. Calls of active or inactive are those of the source. The call rests on the fitted dose curve; in most records, active means well fitted curve in the direction sought with a large enough effect; inconclusive means small, poorly fitted or top-dose-only effect, or another doubt; inactive means no such curve, though single readings can be large; an effect the other way counts as inactive or inconclusive.
target: Rap guanine nucleotide exchange factor 4 (Homo sapiens) (UniProt Q8WZA2); assay: Confirmatory qHTS for agonist of cAMP-regulated guanine nucleotide exchange factor 4 (EPAC2) (AID 1645884); conditions: EPAC2 GEF activity, Rap1B-BODIPY-GDP fluorescence; series mostly up to 154 µM; activation: at the top concentration;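 further: nucleotide exchange releases bodipy-GDP from Rap1 and this lowers its fluorescence; nearly all actives have a fitted effect of over 65% in size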
On the % scale 0 is the no-effect control and ±100 the full control effect.

Rap guanine nucleotide exchange factor 4 (Homo sapiens), sequence (Q8WZA2 whole entry, looked up): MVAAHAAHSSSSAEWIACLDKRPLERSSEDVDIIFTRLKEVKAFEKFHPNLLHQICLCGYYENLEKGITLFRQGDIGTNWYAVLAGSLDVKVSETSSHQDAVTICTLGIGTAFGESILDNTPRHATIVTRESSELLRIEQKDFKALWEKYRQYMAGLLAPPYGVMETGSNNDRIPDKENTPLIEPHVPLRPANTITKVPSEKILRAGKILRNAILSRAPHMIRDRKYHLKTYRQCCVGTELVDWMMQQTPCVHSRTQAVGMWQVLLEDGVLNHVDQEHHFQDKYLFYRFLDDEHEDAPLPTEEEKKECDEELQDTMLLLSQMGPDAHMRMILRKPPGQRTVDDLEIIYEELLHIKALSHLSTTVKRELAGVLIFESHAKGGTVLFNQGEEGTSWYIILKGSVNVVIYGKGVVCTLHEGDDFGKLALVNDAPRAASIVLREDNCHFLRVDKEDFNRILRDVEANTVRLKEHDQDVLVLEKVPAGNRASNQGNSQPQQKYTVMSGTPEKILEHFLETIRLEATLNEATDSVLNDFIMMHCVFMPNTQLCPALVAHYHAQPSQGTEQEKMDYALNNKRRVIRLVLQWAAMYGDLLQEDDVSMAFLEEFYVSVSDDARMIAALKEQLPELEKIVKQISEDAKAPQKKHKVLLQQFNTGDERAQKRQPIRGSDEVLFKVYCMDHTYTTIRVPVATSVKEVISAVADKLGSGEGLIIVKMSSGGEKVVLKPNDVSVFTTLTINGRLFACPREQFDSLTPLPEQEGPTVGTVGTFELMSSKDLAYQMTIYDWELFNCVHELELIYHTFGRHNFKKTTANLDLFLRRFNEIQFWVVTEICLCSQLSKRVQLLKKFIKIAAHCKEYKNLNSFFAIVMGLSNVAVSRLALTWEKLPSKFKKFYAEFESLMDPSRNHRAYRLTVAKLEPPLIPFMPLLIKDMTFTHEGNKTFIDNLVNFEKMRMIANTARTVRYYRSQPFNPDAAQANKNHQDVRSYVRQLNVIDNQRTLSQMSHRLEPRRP

activation, inactive:
CC1(C(=O)NS(=O)(=O)c2ccc3ccccc3c2)CCN1C(=O)Cc1ccc(-c2ccccc2)cc1 (stereo not given) 1.72% [at 17.1 µM, percent relative to cAMP agonist control], CC(C)n1c(CNC(=O)c2ccccc2F)nnc1SCC(=O)NC1CCCCC1 -10.6%, Cc1cc2c(cc1C)C(c1ccccc1OC(C)C)CC(=O)N2 (stereo not given) -0.777%, CCc1noc(C)c1C(=O)Nc1nc2c(C)cc(C)cc2s1 -14.9%, CCOc1ccc2nc3cc(N=Nc4ccc(N)nc4N)ccc3c(N)c2c1 2.08% [at 17.1 µM, percent relative to cAMP agonist control]

target: Rap guanine nucleotide exchange factor 4 (Homo sapiens) (UniProt Q8WZA2); assay: Confirmatory qHTS for antagonist of cAMP-regulated guanine nucleotide exchange factor 4 (EPAC2) (AID 1645885); conditions: EPAC2 Rap1B-BODIPY-GDP exchange fluorescence, biochemical; series mostly up to 12.7 µM; activity change, negative = inhibition: at the top concentration; further: nearly all actives have a fitted effect of over 25% in size; further: potency means the concentration at half of the fitted maximal effect

outcome, inactive:
CCCCC[C@@H](C)N1C[C@H](COCc2ccccc2)Oc2cc(N3CC[C@@H](O)C3)ccc2S1(=O)=O, COCC(=O)Oc1c(Sc2ccccc2[N+](=O)[O-])c(C)nn1C(C)(C)C

Potency, active:
CN(C)c1ncc2ncc(=O)n(Cc3cccs3)c2n1 39.3 µM, COc1ccc(C2CC(=O)c3c(O)cc(O)cc3O2)c(CC=C(C)C)c1OC (stereo not given) 67.5 µM, O=C(c1cc(C(F)(F)F)cc(C(F)(F)F)c1)N1CCC2(CCCN(c3ncccn3)C2)CC1 44.1 µM, CCCCC[C@H](C)N1C[C@@H](COCc2ccccc2)Oc2cc(N3CC[C@H](O)C3)ccc2S1(=O)=O 19 µM, COCOCCn1cc(CN2CCS(=O)(=O)N(Cc3ccc(-c4ccc(F)cc4)cc3)C(CC(C)C)C2=O)nn1 (stereo not given) 8.49 µM, O=c1c(O)c(-c2ccccc2)oc2ccc3occc3c12 5.55 µM, Cc1cc2c(cc1C)C(c1ccccc1OC(C)C)CC(=O)N2 (stereo not given) 33.8 µM

Activity change, negative = inhibition, inactive:
COC(=O)c1ccc2nc(-c3ccc(OC)c(OC)c3)c(Cc3ccccc3)n2c1 -82.6% [at 114 µM], CCOc1ccccc1CNC(=O)Cn1nc(C)c2c(C)n(-c3ccc(C)cc3)nc2c1=O -1.61%, Nc1nc(N)c(-c2cccc(C(F)(F)F)c2)c(Cc2cccc(C(F)(F)F)c2)n1 140% [at 114 µM], COC(=O)[C@@]1(C)CCC[C@@]2(C)c3ccc(O)c(C(C)C)c3CCC21 (stereo not given in full) -28.5% [at 114 µM], CCO[C@H]1OC(C(=O)NCc2ccccc2)=C[C@@H](c2ccc(C(F)(F)F)cc2)[C@@H]1CCCO 189% [at 114 µM], CC(C)(C)c1ccc(S(=O)(=O)NC(=O)C2(C)CCN2C(=O)Cc2ccc(-c3ccccc3)cc2)cc1 (stereo not given) -22.7%, Cc1cccc(N2CC(C(=O)Nc3nnc(SCC(=O)NCC4CCCO4)s3)CC2=O)c1 (stereo not given) -17.8% [at 114 µM], CCC(C)n1c(SCC(=O)Nc2ccc3[nH]c(=O)[nH]c3c2)nc2ccccc2c1=O (stereo not given) -5.59%, O=C(Nc1ccccc1N1CCCCC1)c1cnccn1 -29.6%, CC(C)=CCc1c2c(c3occ(-c4ccc(O)cc4)c(=O)c3c1O)C=CC(C)(C)O2 -29.1% [at 114 µM], O=C(O)c1cc(NN=Nc2cccc([N+](=O)[O-])c2)cc([N+](=O)[O-])c1 -10.5%, O=C(CSc1nccn1Cc1ccc(Cl)cc1)Nc1ccc2c(c1)OCO2 12.8%, Cc1occc1C(=O)N/N=C/C1=C(N2CCOCC2)C(=C/c2ccc(Cl)cc2Cl)/CC1 -23.5% [at 114 µM], COc1cccc(C(=O)/C=C/c2ccc(OCC#N)c(OC)c2)c1 -1.1%, CC1(C(=O)NS(=O)(=O)c2ccc3ccccc3c2)CCN1C(=O)Cc1ccc(-c2ccccc2)cc1 (stereo not given) -9.83%, CCOc1ccc2nc3cc(N=Nc4ccc(N)nc4N)ccc3c(N)c2c1 -9.08%
